Laboratory results as given in the supplement of paper PMC6555819.

What was measured:
Assay in all cases: PBM binding z-score (relative to random genomic background probes); higher = stronger binding; sequences stand for … in GC…GCGATTGACAGCGTAGAATGAAGG
[1] = tested on: RARb homodimer (NR concentration 270 nM)
Procedure, shortened: (§1)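 The probes on custom Agilent 4×180K protein-binding microarrays were double-stranded, with 34-nt variable regions bearing direct-repeat seeds, single-nucleotide variants, half-site ablations and random human genomic background sequences. Incubation lasted 1 h with ligand-free nuclear receptor dimers in PBS pH 7.4, 2% milk, 0.02% Triton X-100, 1 mM DTT, 0.2 mg/mL BSA and 0.4 mg/ml salmon testes DNA. Antibodies against each partner (one per run) detected bound dimers, and fluorescence scans were regression-normalized. Binding z-scores take the random background probes as reference.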

[2] = tested on: RARg:RXRa (NR concentration 270 nM, RXRa partner concentration 90 nM)
Procedure, shortened: as §1

[3] = tested on: RARg homodimer (NR concentration 270 nM)
Procedure, shortened: as §1

[4] = tested on: RXRa DBDmut IVT, anti-RXR (DBD mutation: RXRa K156A/R161A, NR concentration 90 nM)
Procedure, shortened: as §1

[5] = tested on: RXRa homodimer (NR concentration 180 nM)
Procedure, shortened: as §1

[6] = tested on: THRa:RXRa (NR concentration 90 nM, RXRa partner concentration 90 nM)
Procedure, shortened: as §1

[7] = tested on: THRa homodimer (NR concentration 90 nM)
Procedure, shortened: as §1

[8] = tested on: VDR:RXRa (NR concentration 270 nM, RXRa partner concentration 90 nM)
Procedure, shortened: as §1

[9] = tested on: VDR homodimer (NR concentration 270 nM)
Procedure, shortened: as §1

Sequence	PBM binding z-score [1]	PBM binding z-score [2]	PBM binding z-score [3]	PBM binding z-score [4]	PBM binding z-score [5]	PBM binding z-score [6]	PBM binding z-score [7]	PBM binding z-score [8]	PBM binding z-score [9]
CTCGAAAGGTCGTGCACAGGTGAGTATACCAAAC	3.18	5.89	4.46	2.16	5.32	3.21	0.254	3.8	1.42
TCAGACAGGTGCAGGTAACTCAGGTACGCAGTCG	-0.182	-0.0126	-0.0497	0.956	0.745	0.824	0.0725	0.362	0.478
GGAACGAGGGCAATGTTGATAGCATCTGTCGACG	0.983	1.08	1.66	1.93	0.843	0.966	-0.016	0.402	0.72
ATCTCGAGGTAACAAGTTCAGTGAAAGAGAGGAC	1.83	2.13	1.42	0.518	1.15	2.31	0.969	2.63	2.28
CCTAGCAGGCCAGGGTCACTAAAGCATTTCGCTT	2.69	2.79	2.41	0.297	2.89	2.67	0.878	2.08	0.922
ATCTCTAGGCAACAAGTTCAGTGAAAGAGAGGAC	1.5	0.455	0.889	0.344	0.308	0.961	0.49	1.82	2.1
AATACAGGGTCACTAGGCCATAGTAGGTACGAAT	3.38	5.37	4.61	2.58	5.6	3.55	1.24	4.25	2.98
GCTAGTTGGTCAGTAATAGGTCACACACCGGTCG	3.86	3.12	2.58	0.228	2.43	2.06	0.841	1.73	0.317
CCTAGCATGCCAATCTGGGTCACTCAAGGCTTGA	1.86	0.768	0.691	0.255	0.917	2.93	0.266	0.733	-0.104
CAAACTGGGTCACGAAAGGTCAAAGTCGAATGAC	5.73	7.84	8.05	2.44	8.52	5.02	1.75	6.96	3.72
ACTAGCAGGCCAAGTTTGGGTGACTCAAACAAAG	0.251	0.0882	-0.216	-0.308	-0.222	0.796	-0.161	-0.388	-0.571
CGAACTAGGTAATTGACAGGACAGTGAATAGTAA	0.027	0.00313	0.198	0.0767	-0.137	0.166	-0.0579	-0.257	-0.054
GCATATAGGTAAAACAAGGTGAAAGTCCGATTGT	0.61	0.353	0.33	0.273	0.55	4.2	0.967	0.401	0.035
TTACCAAAGTGAAGGTCGTTGATCCCTCTGTAGA	0.733	0.112	-0.254	0.0594	0.926	0.74	-0.495	0.954	0.739
TCTTGTAGATCAGCAGGTTTAGAAAGCTGGCCAA	-0.607	-0.508	-0.884	0.412	-0.374	-0.307	-0.755	0.532	-0.457
ATCGAAAGGTCGAGGTGGGTATAGAGAAAGGGAA	3.07	4.26	4.29	1.35	4.24	2.64	0.668	3.34	1.09
